Screens (PubChem)
M1 agonist: M1 muscarinic receptor agonists, primary screen, CHO-M1 cells, Fluo-4 calcium, agonist mode. Muscarinic acetylcholine receptor M1. Fluo-4 calcium fluorescence; hits give high values. B-score at 10 µM. hit rate 3% among 64,000. AID 626, 2007;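 active means fluorescence rise, raw or as B-score row- and column-corrected plate score, outside the 99.7% band of its plate's samples, either direction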
Pyk2 oligo antag: antagonists of Pyk2 self-association, primary screen, Q293 cells, FERM NanoBiT luminescence, HTS. hits give low values. Protein-tyrosine kinase 2-beta (Homo sapiens), Q14289. hit rate 0.83% among 99,000. AID 1347419, 2020. z-score (the deposit names both 25 µM and 10 µM);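 active means Z-score of -3 or lower, scaled per plate to the spread of control and sample wells; inactive means z-score above -3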;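 further: negative z-score means lost luminescence so less FERM oligomerization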
Cav32 inh: Cav3.2 calcium influx blockers – cell-based, Fluo-4 calcium fluorescence, FDSS, MLSMR library, primary screen; Voltage-dependent T-type calcium channel subunit alpha-1H (Homo sapiens), O95180; Cav3.2-expressing cells; hits give low values; B-score at 10 µM; hit rate 4% among 100,000; AID 449739, 2010;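 active means single-dose well whose peak fluorescence ratio is a statistical outlier from its plate by either plate-standardised score or position-corrected B-score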
M1 antagonist: antagonists of rat M1 muscarinic receptor. Muscarinic acetylcholine receptor M1 (Rattus norvegicus), P08482. CHO-M1 cells, Fluo-4 calcium, ACh EC80 antagonist mode; hits give low values. B-score at 10 µM. hit rate 3.4% among 64,000;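 active means calcium fluorescence response, raw or row-and-column corrected B-score, differing from the plate sample mean either way at a set confidence level, mostly lower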
M1 antag confirm: rat M1 muscarinic receptor antagonists, confirmation, CHO cells, Fluo-4 calcium, duplicate; shares compounds with M1 antagonist; ACh EC80 antagonism; hits give low values; calcium response (max-min fluorescence) at 10 µM; hit rate 43% among 1,700; AID 677, 2007;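 active means calcium response below the same-plate mean of wells given acetylcholine alone at its 80%-effect dose, minus 3 SD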;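 further: raw fluorescence intensity difference in arbitrary instrument units and not normalized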
mGluR4 antag: human mGluR4 response to M1 antagonist hits, M1 allosteric modulator project, cell-based, antagonist mode, secondary assay 1. shares compounds with M1 antagonist. CHO-mGluR4 calcium flux, Fluo-4 fluorescence, glutamate EC80; hits give low values. fluorescence response (max-min) at 10 µM. hit rate 0.9% among 1,700. AID 678, 2007;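 active means fluorescence response below the plate's average for near-maximal glutamate wells, less 3 SD of those wells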;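 further: raw unnormalized fluorescence span taken in the window right after glutamate addition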
* = called active by the depositor; x = no result given. Rows were chosen to be rich in hits. Some 7.1% of all compounds tested hit in one or more screens of this group.

SMILES | M1 agonist | Pyk2 oligo antag | Cav32 inh | M1 antagonist | M1 antag confirm | mGluR4 antag
OC(COc1ccc(OCc2ccccc2)cc1)CN1CCCCC1 (centres undefined) | -1.4 | -0.12 | 0.2 | -6.6* | 358* | 249
Cc1ccc2c(c1)NC(=O)C(CC(=O)NCCN(CC(C)C)CC(C)C)O2 (centres undefined) | 0.82 | x | 1.5 | -5.6* | 305* | 248
FC(F)Oc1ccc(-c2csc(Cc3nnc4n3CCCCC4)n2)cc1 | 0.42 | 0.52 | -0.32 | -0.8 | x | x
COC(=O)Cn1c(=O)sc2ccccc21 | x | 0.75 | -0.13 | x | x | x
O=C(NCCN1CCOCC1)C1CCN(c2nc3ccccc3o2)CC1 | 0.17 | 1.2 | 0.29 | -2.2* | 458* | 244
COC(=O)[C@@H]1C[C@@]2(Br)c3ccccc3N(S(=O)(=O)c3ccccc3)[C@H]2N1C(=O)OC | x | x | 1.7 | x | x | x
Cc1ccc(-c2nnc(N3CCN(C(=O)c4ccco4)CC3)c3ccccc23)cc1 | 1.6 | -1.2 | 0.0084 | -6.9* | 209* | 206
Cc1ccc(CNc2ncc(-c3ccc4c(c3)OCO4)n2C)cc1 | -0.056 | 0.19 | -2.9 | -2.9* | 447* | 261
CCN(CC)C(=O)C1CCCN(C/C=C/c2ccccc2)C1 (centres undefined) | 4 | 0.26 | 1 | -2.7* | 566 | 240
COc1cccc(CNc2nc3ccccc3n2CCN2CCCCC2)c1 | -2.1 | 0.99 | 1.3 | -4.3* | 608 | 273
CCOC(=O)C1=C(C)NC2=C(C(=O)CCC2)C1c1ccc(N(C)C)cc1 (centres undefined) | 0.77 | 0.74 | -0.017 | -4.3* | 350* | 272
CCOc1ccc(CSC(=N)N)cc1[N+](=O)[O-] | x | 3.1 | x | x | x | x
Cc1ccc(-c2cc(C(=O)OCC(=O)Nc3cc(C)on3)c3ccccc3n2)c(C)c1 | 0.55 | -1.8 | -1.4 | 0.79 | x | x
O=C(Nc1nc2ccc(Cl)cc2s1)[C@@H]1CCCN1C(=O)c1cccs1 | x | -0.89 | x | x | x | x
O=C(Nc1ccc(O)c2c(=O)cc(-c3cccc(Cl)c3)oc12)c1ccccc1Cl | x | x | -1 | x | x | x
Cc1cc(C)nc(/N=C(\N)Nc2ccc(F)c([N+](=O)[O-])c2)n1 | x | -0.81 | -0.077 | x | x | x
O=C(CCCn1nnc(-c2cccnc2)n1)c1ccc(F)cc1 | 0.81 | 0.37 | 0.32 | -0.023 | x | x
CCOC(=O)C1CCN(S(=O)(=O)c2cccc(-c3cn4ccccc4n3)c2)CC1 | 0.45 | 0.95 | 0.94 | -3.1* | 601 | 247
Cc1nccn1CCc1n[nH]c(=S)n1Cc1ccccc1 | 1 | -0.33 | 0.26 | -9.5* | 314* | 233
O=C1CN(c2ccc(Cl)cc2)C(=O)CN1NC(=S)Nc1ccc(Cl)cc1 | x | 0.22 | 0.24 | x | x | x
COc1ccc(-c2cc(C(F)(F)F)nc(SCCC(=O)N3CCN4CCCC4C3)n2)cc1 (centres undefined) | 0.066 | -0.48 | 1.8 | -3.4* | 310* | 248
Cc1nc(NCCc2ccccc2F)c(C#N)c(C)c1[N+](=O)[O-] | x | -0.27 | 0.068 | x | x | x
Cn1c(=O)c(C(=O)CSc2nnc(Nc3ccccc3)s2)c(N)n(Cc2ccccc2)c1=O | x | -0.88 | 0.4 | x | x | x
O=C(NCCc1ccc(Cl)cc1)C1CCC(=O)N1Cc1ccc(F)cc1 (centres undefined) | x | x | -0.19 | x | x | x
CC1CCN(CC(O)COC2CCC(C(C)(C)C)CC2)CC1 (centres undefined) | -0.09 | -0.27 | -0.43 | -4* | 481 | 230
COC(=O)c1ccc(CSc2nc(C)nc3c2c(=O)n(C)c(=O)n3C)o1 | -0.098 | x | 0.91 | -2* | 500* | 242
C=CCNC(=O)c1onc(CSc2ccc(F)c(F)c2)c1C(=O)NCC=C | x | x | -1.8 | x | x | x
Cn1c(Cc2ccccc2)nnc1SCC(=O)c1ccc(Br)s1 | -0.017 | -0.45 | -0.66 | -1.7* | 461* | 257
